Assay outcomes deposited in PubChem BioAssay by several laboratories.
Mtb BioA inh: M. tuberculosis BioA enzyme inhibitors, primary screen, biochemical, plate reader, single point, HTS; 7,8-diaminopelargonic acid synthase BioA (Mycobacterium tuberculosis); 360,000 compounds, 0.096% hits; purified M. tuberculosis BioA enzyme; inhibition, % at 9.99 µM; in the data active = inhibition above about 40%
Yp Topo-I inh: Yersinia pestis topoisomerase I inhibitors, primary screen, biochemical, cleavage product accumulation, plate reader, single point; Y. pestis Topo-I cleavage product accumulation; activity, % at 10 µM; 360,000 compounds, 0.064% hits; in the data active = activity above about 50%, passing the limit was not always enough
TcdB inh: TcdB glycohydrolase inhibitors, primary screen, biochemical, single point, plate reader; 350,000 compounds, 0.24% hits; TcdB glycohydrolase enzymatic assay; inhibition, % at 9.99 µM; in the data active = inhibition above about 10%
DUSP3 inh: VHR1 phosphatase inhibitors, primary screen, biochemical, absorbance, uHTS; Dual specificity protein phosphatase 3 (Homo sapiens), P51452; recombinant VHR phosphatase, pNPP absorbance; inhibition, % at 13.3 µM; 290,000 compounds, 0.52% hits; AID 1654, 2009; in the data active = inhibition above about 50%
Target sequence (P51452 whole entry, looked up): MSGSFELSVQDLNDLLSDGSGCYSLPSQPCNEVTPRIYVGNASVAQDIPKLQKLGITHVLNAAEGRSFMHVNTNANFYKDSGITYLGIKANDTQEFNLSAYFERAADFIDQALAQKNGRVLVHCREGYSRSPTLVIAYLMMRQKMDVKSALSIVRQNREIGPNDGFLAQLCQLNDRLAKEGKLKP
MazF activator: activators of E. coli MazEF toxin-antitoxin RNase, primary screen, biochemical, fluorescence, uHTS; Endoribonuclease toxin MazF (Escherichia coli (strain K12)), P0AE70; FAM/BHQ RNA-DNA oligo cleavage fluorescence, 5 h; activation, % at 20 µM; 350,000 compounds, 0.32% hits; AID 504720, 2011; in the data active = activation above about 50%
Target sequence (P0AE70 whole entry, looked up): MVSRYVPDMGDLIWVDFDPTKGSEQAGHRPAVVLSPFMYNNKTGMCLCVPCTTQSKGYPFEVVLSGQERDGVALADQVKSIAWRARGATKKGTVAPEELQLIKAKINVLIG
FadD28 binding: inhibitors of FadD28 bisubstrate probe binding, primary screen, biochemical, fluorescence polarization, single point | AID 588549, 2011 | inhibition, % at 12.5 µM | 360,000 compounds, 0.22% hits; in the data active = inhibition above about 8.5%, passing the limit was not always enough
Numbers without * were called inactive. Rows were chosen to be rich in hits. Some 1% of all compounds tested hit in one or more screens of this group.

`O=C1C(=Cc2ccc(Br)o2)C(=O)c2ccccc21` gave Mtb BioA inh 1, Yp Topo-I inh -31, DUSP3 inh 4, MazF activator -4 and FadD28 binding 41*.
Screening O=c1onc(-c2ccc(Cl)cc2)n1Cc1ccc(F)cc1 returned Mtb BioA inh 2, Yp Topo-I inh -4, TcdB inh 2, DUSP3 inh 8, MazF activator 5 and FadD28 binding -4.
CCOC(=O)/C=c1\s/c(=C\c2c(OCC)ccc3ccccc23)c(=O)n1CC(=O)NCC1CCCO1 (stereo not given) was read as Yp Topo-I inh 13, DUSP3 inh 9, MazF activator -17 and FadD28 binding -2.
Screening O=C(C1CCCC1)N1CC(=O)N2[C@@H](CO)[C@H](c3ccc(-c4ccccc4F)cc3)[C@@H]2C1 returned TcdB inh -1.
For CCCCCC(=O)Nc1cc(S(=O)(=O)O)cc2cc(S(=O)(=O)O)cc(O)c12 the results were Yp Topo-I inh -9, TcdB inh -5, MazF activator -4 and FadD28 binding 35*.
`NS(=O)(=O)c1ccc(CCNC(=O)c2ccc(CS(=O)(=O)c3ccc(Br)cc3)o2)cc1` gave Mtb BioA inh 0, Yp Topo-I inh 8, TcdB inh 12*, DUSP3 inh 7, MazF activator 1 and FadD28 binding -5.
Screening O=C(C[C@H]1CC[C@H]2[C@@H](COC[C@H](O)CN2C(=O)Nc2ccc(Cl)c(Cl)c2)O1)NCc1ccccc1 returned Mtb BioA inh 0 and TcdB inh 0.
Cc1ccc(C(=O)NN=C2CCCCCC2)s1 was read as Mtb BioA inh -1, Yp Topo-I inh 0, TcdB inh -1, DUSP3 inh 44, MazF activator 6 and FadD28 binding -2.
C[C@H]1CN([C@@H](C)CO)C(=O)c2cc(-c3cccc(C#N)c3)cnc2O[C@@H]1CN(C)C(=O)C1CCCCC1 was read as TcdB inh 2.
Screening O=C(O)CCN1C(=O)/C(=C\c2ccc(-c3nc4ccccc4s3)o2)SC1=S returned Mtb BioA inh -2, Yp Topo-I inh 26, DUSP3 inh -21, MazF activator -10 and FadD28 binding 20*.
Screening COc1ccc(S(=O)(=O)N2CCN(C(=O)c3cccs3)CC2)cc1 returned Mtb BioA inh 2, Yp Topo-I inh -8, DUSP3 inh 21, MazF activator 1 and FadD28 binding -1.
For CN(C)Cc1c(C(=O)N/N=C/c2cccc(OCc3ccccc3)c2)nnn1-c1nonc1N the results were Mtb BioA inh -1, Yp Topo-I inh 12, TcdB inh 0, DUSP3 inh -4, MazF activator -13 and FadD28 binding -1.
For CN(N=Cc1ccc([N+](=O)[O-])cc1)c1ccccn1 the results were Mtb BioA inh -1, Yp Topo-I inh -5, TcdB inh 0, MazF activator active and FadD28 binding 1.
Oc1ccc2ccccc2c1/C=N/Nc1nnc(-c2ncc[nH]2)c2ccccc12 was read as Yp Topo-I inh 2, DUSP3 inh 15, MazF activator 65* and FadD28 binding -3.
Screening Cc1ccc(-n2nc3c(=O)n(CC(=O)NCc4ccc(C)o4)nc(C)c3c2C)cc1 returned Mtb BioA inh -1, Yp Topo-I inh 7, TcdB inh 0, DUSP3 inh 53*, MazF activator 6 and FadD28 binding 0.
`O=C(Nc1ccccc1)N1C[C@@H]2[C@H](c3ccccc31)[C@@H](CO)N2C(=O)c1cccnc1` gave Mtb BioA inh -7 and TcdB inh -1.
`O=C(O)c1ccc(Nc2ccc([N+](=O)[O-])c3nonc23)cc1` gave Mtb BioA inh 5, Yp Topo-I inh 6, TcdB inh 2, DUSP3 inh 16, MazF activator 9 and FadD28 binding 0.
COc1ccccc1-n1cc(C(=O)NCC(=O)N2CCN(c3ccccc3)CC2)c2ccccc2c1=O was read as Mtb BioA inh 1, Yp Topo-I inh -12, DUSP3 inh 51*, MazF activator 3 and FadD28 binding -2.
Screening CCOc1ccccc1N(C)S(=O)(=O)c1ccc2c(c1)CC(C)N2C(=O)C1CC1 (stereo not given) returned Mtb BioA inh 2, Yp Topo-I inh 33, TcdB inh 1, DUSP3 inh 50*, MazF activator 4 and FadD28 binding 2.
O=C1c2ccccc2N(Cc2ccc(Cl)cc2)C2=NCCN12 was read as Mtb BioA inh 0, Yp Topo-I inh 1, TcdB inh -5, DUSP3 inh 5, MazF activator 146* and FadD28 binding 0.
`COc1ccc(/C=C(/C#N)c2cccnc2)cc1OC` gave Mtb BioA inh 58*, Yp Topo-I inh -4, TcdB inh 0, DUSP3 inh -11, MazF activator 7 and FadD28 binding -4.
For CCCNC(=O)[C@@H]1[C@@H](CO)[C@@H]2Cn3c(ccc(C4=CCCC4)c3=O)[C@H]1N2C(=O)CC the results were Mtb BioA inh -2 and TcdB inh 0.
Screening CC(=O)c1cc(CN2CCC(n3nccc3NC(=O)c3ccccc3C)CC2)cs1 returned Mtb BioA inh 2, Yp Topo-I inh 2, TcdB inh 1, DUSP3 inh 59*, MazF activator -3 and FadD28 binding -1.
For CN(C)S(=O)(=O)c1cc(NC(=O)CSc2ncc(C(F)(F)F)cc2Cl)ccc1Cl the results were Yp Topo-I inh 3, DUSP3 inh -7, MazF activator 3 and FadD28 binding 13*.
Screening C[C@@H](NC(=O)C[C@H]1C[C@H]2c3cc(NC(=O)CN(C)C)ccc3O[C@H]2[C@H](CO)O1)c1ccccc1 returned Mtb BioA inh 1 and TcdB inh 0.
`Nc1nnc(CC(=O)N/N=C/c2cc([N+](=O)[O-])cc(Br)c2O)s1` gave Yp Topo-I inh -13, TcdB inh 1, DUSP3 inh 43, MazF activator 1 and FadD28 binding 37*.
Screening c1ccn(-c2ccc(-c3ccn[nH]3)cc2)c1 returned Yp Topo-I inh 17, TcdB inh 2, DUSP3 inh 17, MazF activator active and FadD28 binding -1.
